This passage reports activation results from PubChem BioAssay AID504408 (Broad Institute, 2011).

The campaign covered roughly 300,000 compounds. About 5,200 (1.7%) were called active. This is one part of a sample in which actives are shown more often than they occur. A number with no mark means an inactive call.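 The calls were made as follows: active = mean replicate activation of at least 50% with a set share of replicates each reaching 50%; inconclusive = only one of those two conditions met; inactive = mean below 50% and too few replicates reaching it.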

The nature of the assay: HSF-1 response element luciferase induction – NIH3T3-HGL cells, MG132 stress, luminescence, single point, primary screen (AID 504408).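 Also: 0% = median of the neutral control wells and 100% = twice that signal.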 The following applies: NIH3T3-HGL HSF-1 luciferase reporter, MG132, 8 h; at 9 µM; stronger effect = higher value; 100% = twice DMSO control signal.
`O=C(NCCC1CCCCN1S(=O)(=O)c1ccc(Cl)cc1)C(=O)NCc1ccco1` (stereo unspecified): the activation is 22.8%.

For `COc1ccc(C(=O)NC(C)CCc2ccccc2)c(OC)c1` (stereo unspecified), the activation is 15.4%.

Turning to `CS(=O)(=O)N(Cc1ccc(Cl)cc1)c1ccc(C(=O)NCCSCc2ccco2)cc1`, the activation was 71.5% (active).

Turning to `CC1(C)CCSC(/C=C/c2ccccc2)=N1`, the activation is 172% (active).

Regarding `Cc1nnnn1/C(=C\c1ccccc1)C(=O)OCC(=O)N1CC2(C)CC1CC(C)(C)C2` (stereo unspecified), the activation was 82.4% (active).

Consider `CS(=O)(=O)c1ccc(Cl)c(NC(=O)Nc2ccccc2)c1`, for which the activation is -2.82%.

In the case of `COc1ccc(S(=O)(=O)N2CCOCC2)cc1NC(=O)CSc1ncnc2ccccc12`, the activation was 72.7% (active).

With `O=C1CN(C(=O)COc2c(Cl)cccc2Cl)c2ccccc2N1`, the activation was -79.7%.

With `O=C(Nc1ccc(F)cc1)c1cc2c(s1)CCCC2`, the activation is 91.6% (active).

With `Cc1ccc(S(=O)(=O)N2CCN(C(=O)c3ccccc3-c3nc4ccccc4s3)CC2)c(C)c1`, the activation is -2.98%.

Turning to `COc1ccc(-c2cn(-c3ccc(OC)cc3)c(=S)[nH]2)cc1`, the activation was 56.7% (active).

As to `COc1ccc(C(=O)NCC2CCCN2S(=O)(=O)c2cccs2)cc1OC` (stereo unspecified), the activation was -9.4%.

Consider `COc1ccc(C2CC(c3ccc([N+](=O)[O-])cc3)=NN2C(C)=O)cc1` (stereo unspecified), for which the activation was 22%.

Regarding `Cc1ccc(C(=O)N/N=C/c2cccc3ccccc23)cn1`, the activation was 15.6%.

For the compound `CCOc1cc(C(=O)Nc2ccc(S(=O)(=O)Nc3cnc4ccccc4n3)cc2)cc(OCC)c1OCC`, the activation is 9.73%.

Turning to `COc1cc(/C=N/Nc2nc3ccccc3s2)ccc1O`, the activation is 193% (active).

Turning to `CC(=O)Nc1cccc(C(=O)OCC(=O)NCc2cc(C)c(O)c(C)c2)c1`, the activation is 3.6%.

Turning to `COc1ccc(NC(=O)CN(C)C(=O)/C=C/c2cn(Cc3ccccc3)nc2-c2cccnc2)cc1`, the activation is 1.78%.

Regarding `COc1cc(C(=O)OCc2ccc([N+](=O)[O-])cc2)cc(OC)c1OC`, the activation is 12.4%.

`O=C(Nc1ccc(NC(=O)c2ccco2)c(Cl)c1)c1cccc([N+](=O)[O-])c1`: the activation is 0.794%.

For `COc1ccc(N2CCN(C(=O)CCNC(=O)c3ccc(Br)cc3)CC2)cc1`, the activation is 6.12%.

As to `O=C(Nc1ccccc1)Nc1ccccc1C(=O)NCc1ccco1`, the activation is 25.4%.

Regarding `Cc1onc(C(=O)NCc2ccc(F)cc2)c1[N+](=O)[O-]`, the activation was 8.38%.

As for `Cc1nc(-c2ccc(Cl)cc2)sc1C(=O)NN`, the activation was -2.26%.

For `Cc1nc(-c2ccc(F)cc2)c(CC(=O)Nc2cccc(S(=O)(=O)N3CCOCC3)c2)s1`, the activation is 4.29%.

Consider `CC(C)N(Cc1nnc(-c2ccc(Cl)cc2)o1)C(=O)C1=COCCO1`, for which the activation was -12.7%.

Consider `CCCC(=O)Nc1nc2ccc(NC(=O)c3c(F)c(F)c(OC)c(F)c3F)cc2s1`, for which the activation is -10.9%.

As to `COc1cccc(NC(=S)NC(=O)c2c(Cl)c(C)nn2C)c1`, the activation was 60.9% (active).

With `CCC(CC)NC(=O)CSc1nnc(-c2c[nH]c3ccccc23)o1`, the activation is 12.5%.

Regarding `O=C(CCC(=O)c1cccs1)Nc1nc2ccccc2s1`, the activation was 10.8%.

Regarding `O=C(/C=C/c1ccc([N+](=O)[O-])o1)NNC(=O)c1ccc(F)cc1`, the activation was 71.3% (active).

`CCOc1ccc(CCNC(=O)COC(=O)c2c(OC)cccc2OC)cc1OCC`: the activation is -2.88%.

For `COc1cc2c(cc1OC)C(C)N(S(=O)(=O)c1cnc(Cl)c(Cl)c1)CC2` (stereo unspecified), the activation was 227% (active).

For the compound `O=C1C=C(c2ccc(Cl)cc2)C(=O)N1Nc1ccccc1`, the activation is 82% (active).

For `O=C(NC1CCCCCC1)c1cccnc1Sc1ccc(Cl)cc1`, the activation was -8.73%.

In the case of `COc1ccc(-c2cc(C(=O)N(C)CC(=O)Nc3ccccc3Cl)c3ccccc3n2)cc1OC`, the activation was -23.1%.

On to `O=C1CC2(CCN(C(=O)COc3ccc(F)cc3)CC2)Oc2ccccc21`, for which the activation was 12%.

For the compound `Cc1cc(C)cc(N(CC(=O)NCCSCc2ccco2)S(C)(=O)=O)c1`, the activation was 9.37%.

In the case of `Cc1cccc(NC(=O)c2sc(-c3ccccc3)nc2-c2ccc([N+](=O)[O-])cc2)c1`, the activation was -61.8%.

In the case of `Cc1ccc(-c2cc(C(=O)NC3CCN(Cc4ccccc4)CC3)c3ccccc3n2)cc1`, the activation is 11.6%.

Consider `COc1ccc(C(=O)n2nc(-c3ccc(C)cc3)nc2N)cc1OC`, for which the activation is -1.25%.

Take `Cc1ccc(N2C(=O)SC(N(CC(=O)O)c3ccc(C)cc3)C2=O)cc1` (stereo unspecified): the activation was 96.4% (active).

As to `O=C(COc1ccccc1F)Nc1nc(-c2ccccn2)cs1`, the activation is -13.1%.

`CC(=O)CC[C@@H](C)O[C@@H]1OC(C)[C@H](O)CC1O` (stereo partly specified): the activation is -8.11%.

Turning to `COc1cccc(C2Nc3cccc4cccc(c34)N2)c1`, the activation is 1.58%.

In the case of `COC(=O)[C@@]12CCCN1[C@H](c1ccc(-c3ccc(F)cc3)c(OC)c1)[C@H]1C(=O)N(C)C(=O)[C@H]12`, the activation is 42.9%.

Turning to `COc1ccccc1N1CCN(S(=O)(=O)c2ccc(Cl)cc2)CC1`, the activation is 4.97%.

Consider `CC(C)(C)c1ccc(C(=O)NCc2ccco2)cc1`, for which the activation is -17.1%.

For `CC(NC(=O)c1cc(-c2ccccc2)on1)c1ccccc1` (stereo unspecified), the activation is 25.2%.

Turning to `CCOC(=O)C1=C(CSc2nccn2C)NC(=O)NC1c1ccc(OC)cc1` (stereo unspecified), the activation is 30.7%.

For `Cc1ccc(S(=O)(=O)NCCC(=O)OCC(=O)N(C)c2ccccc2)cc1`, the activation was 2.24%.

Regarding `CN(/N=C/c1ccccc1)C(=S)c1ccccc1`, the activation was 9.01%.

Turning to `CCOc1cccc(/C=C/c2ccc3ccccc3n2)c1OC(C)=O`, the activation is 132% (active).

Consider `COc1ccc(NC(=O)CN(C)C(=O)c2cc(-c3ccc(C)o3)nc3ccccc23)cc1`, for which the activation is 19.7%.

Take `Cc1cc(NC(=O)CCS(=O)(=O)c2ccc(F)cc2)no1`: the activation is -7.32%.

Consider `COc1ccc(S(=O)(=O)N2CCOCC2)cc1NC(=O)COc1ccccc1`, for which the activation is -3.48%.

On to `CN(C(=O)CSc1nnc(-c2c[nH]c3ccccc23)o1)C1CCS(=O)(=O)C1` (stereo unspecified), for which the activation is 20.1%.

In the case of `O=C(CC1SC(N2CCCC2)=NC1=O)Nc1ccc(C(=O)NCCc2ccc(F)cc2)cc1` (stereo unspecified), the activation was -12%.

Take `CCN1C(=O)[C@@H]2[C@@H](c3ccc(-c4cccc(Cl)c4)cc3)N3CCC[C@@]3(C(=O)OC)[C@@H]2C1=O`: the activation was 15%.

On to `COc1ccc(O[C@H]2C=C[C@@H](c3ccccc3)O[C@@H]2CO/N=C/C[C@@H]2C=C[C@H](OC(C)=O)[C@@H](COC(C)=O)O2)cc1`, for which the activation was -4.12%.

As to `CC(=O)NCCc1nc2cc(NC(=O)c3ccccc3)ccc2n1C`, the activation was -16.5%.

As to `CCN(CC(=O)Nc1ccc(NC(C)=O)cc1)C(=O)C1CC(=O)N(Cc2ccc(C)cc2)C1` (stereo unspecified), the activation was 3.94%.

Regarding `Cc1ccc(-c2csc(-c3c[nH]c4ccccc34)n2)cc1`, the activation was 62% (active).

For the compound `Cc1cc(=O)oc2cc(OC(C)C(=O)NCCc3ccc(S(N)(=O)=O)cc3)ccc12` (stereo unspecified), the activation is 12.2%.

With `O=C(N/N=C/c1cc(Br)c(O)c([N+](=O)[O-])c1)C(O)(c1ccccc1)c1ccccc1`, the activation was 3.81%.

For `Cn1cc([N+](=O)[O-])c(C(=O)Nc2cnn(Cc3ccc(F)cc3)c2)n1`, the activation was 65.1% (active).

As to `O=C(CSC1=NS(=O)(=O)c2cc(F)ccc2N1)Nc1ccccc1F`, the activation is 30%.

For the compound `CC(C)c1ccc(S(=O)(=O)N2CCN(C(=O)CN3C(=O)NC(C)(c4ccccc4)C3=O)CC2)cc1` (stereo unspecified), the activation was -9.21%.

Turning to `CN(Cc1ccccc1F)C(=O)C(Cc1ccccc1)NC(=O)c1ccccc1` (stereo unspecified), the activation is -0.838%.

For `COc1ccc(S(=O)(=O)NCC(c2ccco2)N2CCOCC2)cc1` (stereo unspecified), the activation was -18.5%.

Regarding `COc1ccc(C(=O)N2CC3(C)CC2CC(C)(C)C3)cc1OC` (stereo unspecified), the activation was -7.35%.

As for `C=CCOc1ccc(/C=C/C(=O)OCC(=O)NCC2CCCO2)cc1` (stereo unspecified), the activation is -21.7%.

For `Cc1cc(C)c2nc(NC(=O)C3CCCO3)sc2c1` (stereo unspecified), the activation is 61.5% (active).

`Cc1ccc(S(=O)(=O)NCCSc2ccccc2)cc1[N+](=O)[O-]`: the activation is -0.244%.

As to `Cc1csc(NC(=O)CSc2nc(=O)n(CCCN(C)C)c3c2CCC3)n1`, the activation was -4.76%.

For the compound `O=C(Nc1cc2c3c(c1)CC(=O)N3CCC2)c1ccccc1F`, the activation was -11.8%.

For the compound `Cc1ccc(O)c(CNc2nc3ccccc3[nH]2)c1`, the activation was 83.1% (active).

As for `COc1ccc(OCC(=O)Nc2nnc(-c3ccco3)s2)cc1`, the activation is 3.21%.

On to `Cc1cc(C)c(-c2csc(NC(=O)CCCc3nc4ccccc4c(=O)[nH]3)n2)c(C)c1`, for which the activation is -6.87%.

For `Cc1onc(-c2ccccc2Cl)c1C(=O)N(Cc1ccc(N(C)C)cc1)C(C)C`, the activation was 8.27%.

For `Cc1ccc(O)c(NC(=S)NC(=O)COc2ccc(Br)cc2)c1`, the activation is 12.4%.
